# Screen size: about 69,000 compounds; about 8,600 (12%) showed an effect of 50% or more. The entries come from a sample that favours strong results as a whole.
# System: Plasmodium berghei
# Test: Screen against P. berghei liver stage (PbLuc), transformed with Luciferase, at 10uM
# Type: functional, HepG2
# Settings: tested at 10 uM
row,Structure (SMILES),INHIBITION
1,c1cncc(N2CC[C@@H]3CN(CC4CC4)C[C@@H]3C2)c1,57.4%
2,CCN1C(=O)CCCC12CCCN(C(=O)c1ccoc1C)C2 (configuration not stated),32.1%
3,COCCN1CCN(C(C(=O)O)c2ccc(SC)cc2)CC1 (configuration not stated),49.4%
4,O=C(C1CCCO1)N1CCC(n2cc(-c3ccc(F)cc3)nn2)CC1 (configuration not stated),-10.9%
5,N#Cc1cccc(N2CC3(CCN(C(=O)c4ccncc4)C3)CC2=O)c1 (configuration not stated),21.5%
6,CCn1ccnc1CN1CCN(c2nc(C)cc(OC)n2)CC1,78.3%
7,COCCNc1nnc(-c2ccc(C)nc2)s1,-74.5%
8,Cc1nn(C)c2cnn(CC(=O)NCc3ccc(F)cc3)c12,44.9%
9,COc1ccc(C(=O)NC2CC2)c(OC)c1,23.6%
10,Cc1noc(C)c1-c1cncc(C2CCCN2Cc2cn(C)cn2)n1 (configuration not stated),26.8%
11,O=C(c1ccncc1F)N1CCCC(c2nccn2CC2CCC2)C1 (configuration not stated),36.8%
12,Cc1nn(C)c2ncc(NC(=O)N3CCNC(=O)C3)cc12,-38%
13,Cc1ccc(NC2CCN(C(=O)c3cccnc3N(C)C)CC2)nn1,21.6%
14,CN(C)C(=O)CN(C)C(=O)c1cnc(Cc2ccc(F)cc2)s1,2.37%
15,Oc1nc(N2CCCC2)nc2nccc(-c3ccccn3)c12,-13%
16,Cc1ccnc(NCCCN2CCc3ccccc32)n1,3.58%

row,Structure (SMILES),INHIBITION
1,O=C(Cc1ccccc1)NCc1ncc(-c2ccccc2C(=O)O)cn1,1.65%
2,COC1CN(C(=O)Nc2ccccc2)CCC(=O)N(C)c2ccccc21 (configuration not stated),13.1%
3,O=C(Cc1cccnc1)N1CCC2(CCN(C3CCOC3)CC2)C1 (configuration not stated),-1.83%
4,Cc1cc(C)n(NC(=O)c2ccc(Cl)cc2Cl)c(=O)c1,60.4%
5,CCc1nnc(CNC(=O)CCC2CCCN(C)C2)s1 (configuration not stated),-57.5%
6,CC(C)(C)CCNC(=O)c1ccc(Cl)c(NS(C)(=O)=O)c1,-3.81%
7,O=C(NCCc1cccs1)[C@]12COC[C@H]1CN(c1ncccn1)C2,52.1%
8,Cc1cncc(NC(=O)c2ccc(CN3CCCC(C(N)=O)C3)cc2)c1 (configuration not stated),23%
9,CC(C(N)=O)N(C)CCCc1cc(-c2ccc(F)cc2)n(C)n1 (configuration not stated),-52.5%
10,CNc1cc(C)nc(N2Cc3cnn(Cc4ccc(F)cc4)c3C2)n1,75.1%
11,CC(C)CCN1CCN(CC(=O)Nc2ccc3nsnc3c2)CC1,58.3%
12,Cc1cc(F)ccc1S(=O)(=O)NCc1[nH]ncc1Br,-3.14%
13,CCNC(=O)NC(C)c1nc(-c2ccc(Br)cc2)no1 (configuration not stated),33.5%
14,O=C(NC1COC2(CCN(Cc3cccs3)CC2)C1)c1ccccn1 (configuration not stated),20.9%
15,Oc1ccc(N2CCC(Cc3ccccc3)CC2)nn1,83.8%
16,CO[C@@H]1CC[C@H]2[C@H]1OCCN2CC1CC1,23.6%
